Assay outcomes (PubChem BioAssay)
SW480 rereplic: induces DNA re-replication in SW480 colon adenocarcinoma cells; SW480 DNA re-replication, Hoechst DNA content imaging, 48 h; Potency, µM (titrated, usually from 46.1 µM), inactives show at the highest dose re-replication activation, most hits filed as activators; hit rate 1.8% among 340,000; also: potency is read from the fitted curve at half-maximal effect; % of control where 0% means no effect; nearly all actives have a fitted effect of over 55% in size
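Image-based DNA-content assay: after two days of treatment, nuclei were labelled with the DNA dye Hoechst and imaged, and hits were compounds raising the count of nuclei showing high fluorescence intensity.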
ATXN2 expr inh: reduces ATXN2 reporter expression in HEK-293 cells. HEK-293 ATXN2-luciferase reporter, luminescence, 24 h. Potency, µM (series often up to 57 µM), without a hit: top-dose activity change, negative = inhibition, most hits filed as inhibitors. hit rate 0.72% among 360,000; also: potency is read from the fitted curve at half-maximal effect; % is scaled to controls: 0 for no effect and ±100 for the full control effect; nearly all actives have a fitted effect of over 55% in size
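ATXN2-luciferase reporter cells (luciferase flanked by upstream and downstream ATXN2 gene portions) were treated 24 h at 37 °C with compounds at up to 57 uM. SteadyGlo luminescence gave expression; GF-AFC fluorescence gave viability.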
ATXN viability: cell viability loss in ATXN counter-screen. S2 cells (HEK-293 line with an ATXN2-luciferase reporter) viability, CellTiter-Fluor protease fluorescence, 24 h. Potency, µM (series often up to 56.7 µM), most hits filed as cytotoxic. hit rate 0.49% among 400,000; also: potency is read from the fitted curve at half-maximal effect; nearly all actives have a fitted effect of over 40% in size
IL-1B inflam inh: blocks inflammasome-driven IL-1 beta release. THP-1 LPS/ATP IL-1B secretion, AlphaLISA, 16 h; stronger effect = lower value. activity change, % at 57.5 µM. hit rate 4.7% among 360,000. AID 743279; in the data active = activity change below about -50%; inconclusive = mostly about -30% to -49%; also: % is scaled to controls: 0 for no effect and ±100 for the full control effect
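Secreted IL-1B measured by AlphaLISA bead assay after 16 h compound exposure of THP-1 cells; compounds (final up to 57.5 uM) added 1 h before LPS (250 ng/mL) and ATP (1.25 mM) stimulation; lower signal means less secretion.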
PINK1 modulator: PINK1 expression modulation | AID 624263 | PINK1 immunofluorescence, high-content cytometry, 24 h | Potency, µM (titrated, usually from 76.6 µM), for the others: top-dose activation (PINK1 increase), usual class: activators | hit rate 0.2% among 410,000; active = well fitted activation curve with a large enough effect; inconclusive = small, poorly fitted or top-dose-only effect; cell line not stated here; also: potency is read from the fitted curve at half-maximal effect; % of control where 0% means no effect; nearly all actives have a fitted effect of over 65% in size
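PINK1 protein, normally rapidly degraded, was detected by immunofluorescence after 24 hour compound treatment of a stable cell line. Titration data (5 concentrations) came from laser-scanning cytometry, with CCCP-treated wells as controls.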
MCF10A rerep: inducers of DNA re-replication in MCF 10A breast cells; MCF 10A DNA re-replication, Hoechst nuclear intensity, 48 h; Potency, µM (series often up to 46.1 µM), for the others: at the highest dose activity, positive = re-replication, hits mostly activators; hit rate 2.9% among 350,000; AID 624296; also: potency is read from the fitted curve at half-maximal effect; % of control where 0% means no effect; nearly all actives have a fitted effect of over 50% in size
Numbers without * were called inactive; [ ] = another dose, or the depositor's remark. Only some compounds are listed: those with a hit (about 7.1% of all), similar ones and a draw of the others. Unless noted, calls follow the shape of the dose curve; as a rule, active = well fitted curve in the direction sought with a large enough effect; inconclusive = small, poorly fitted or top-dose-only effect, or another doubt; inactive = no such curve, though single readings can be large; an effect the other way counts as inactive or inconclusive.

`Cc1cccc(C(=O)Nc2ccn(C)n2)c1` gave SW480 rereplic 18µM*, ATXN2 expr inh 2%, ATXN viability inactive, IL-1B inflam inh -11, PINK1 modulator 1% and MCF10A rerep -12%.
O=C(CN1CCOCC1)Nc1ncc(Cc2cccc(Cl)c2)s1 was read as SW480 rereplic 8.2µM*, ATXN viability inconclusive, IL-1B inflam inh 0, PINK1 modulator 5% and MCF10A rerep inconclusive.
Screening c1ccc(-c2nc(NCc3cccnc3)c3ccccc3n2)cc1 returned SW480 rereplic 3%, ATXN2 expr inh -17%, ATXN viability inactive, IL-1B inflam inh inconclusive, PINK1 modulator 2%[38.3 µM] and MCF10A rerep 28%.
`COc1ccc(C2Nc3ccccc3NC3=C2C(=O)CC(C)(C)C3)c(OC)c1OC` (centres undefined) gave SW480 rereplic -3%, ATXN2 expr inh -23%, ATXN viability 0.28µM*, IL-1B inflam inh 18, PINK1 modulator 0% and MCF10A rerep -4%.
For C#CCN(C[C@@H]1[C@@H](OC(=O)NCc2ccccc2)[C@@H](OC(=O)NCc2ccccc2)CN(C(=O)OC(C)C)N1C(=O)OC(C)C)S(=O)(=O)c1ccc(C)cc1 the results were ATXN2 expr inh 1%, ATXN viability inactive, IL-1B inflam inh -58* and PINK1 modulator 8%.
Screening CCCCOc1ccc(C2=NC(c3ccncc3)=Nc3ccc(Br)cc3N2)cc1 returned ATXN2 expr inh 0%, ATXN viability inactive and PINK1 modulator 0%.
`CCOC(=O)Cn1c(=O)n(CC2CCCO2)c2nc(-c3ccc(CC)cc3)nc(C(N)=O)c21` (centres undefined) gave ATXN2 expr inh 34%, ATXN viability inactive and PINK1 modulator 0%.
For S=C(Nc1ccc2nsnc2c1)N1CCCCC1 the results were SW480 rereplic -12%, ATXN2 expr inh 8%, ATXN viability inactive, IL-1B inflam inh -64*, PINK1 modulator -1% and MCF10A rerep 11%.
`CC1C(=O)CC(c2ccccc2)N(C)C1c1ccccc1` (centres undefined) gave SW480 rereplic 0%, ATXN2 expr inh -21%, ATXN viability inactive, IL-1B inflam inh -6, PINK1 modulator 29% and MCF10A rerep 26µM*.
CCOc1ccccc1NS(=O)(=O)c1ccc2c(c1)CC(C)N2C(=O)C1CC1 (centres undefined) was read as ATXN2 expr inh -17%, ATXN viability inactive and PINK1 modulator 0%.
For Cc1cccc(N2CCN(C(=O)c3cc(S(=O)(=O)N4CCCC4)cn3C)CC2)c1C the results were SW480 rereplic 15µM*, ATXN2 expr inh -24%, ATXN viability inactive, IL-1B inflam inh 28, PINK1 modulator 3% and MCF10A rerep 8.2µM*.
Screening CCc1ccc(CN(C)C(=O)c2cc(COc3c(F)cccc3F)on2)cc1 returned SW480 rereplic 1%, ATXN2 expr inh 7%, ATXN viability inactive, IL-1B inflam inh -58*, PINK1 modulator 3% and MCF10A rerep 18%.
Screening CCCOc1ccc(C2C(=O)N(C3CCCCCC3)CC(=O)N2CCC)cc1OC (centres undefined) returned PINK1 modulator 2%.
`CCC(=O)n1nc(-c2ccc(Cl)cc2)nc1N` gave SW480 rereplic -3%, ATXN2 expr inh -5%, ATXN viability inactive, IL-1B inflam inh -14, PINK1 modulator 0% and MCF10A rerep inconclusive.
Screening CCn1c(SCC(=O)OCc2ccccc2)nnc1-c1ccco1 returned SW480 rereplic -13%, ATXN2 expr inh 2%, ATXN viability inactive, IL-1B inflam inh -2, PINK1 modulator -3%[38.3 µM] and MCF10A rerep -1%.
For COc1ccc(/C=C(/C(=O)c2cccs2)N2C=CC=CC2=C(C#N)C#N)cc1 the results were SW480 rereplic inconclusive, ATXN viability inconclusive, IL-1B inflam inh -95*, PINK1 modulator 0% and MCF10A rerep inconclusive.
`CC(=O)/C=C\c1cn(-c2ncc(C(F)(F)F)cc2Cl)c2ccccc12` gave SW480 rereplic inconclusive, ATXN2 expr inh -34%, ATXN viability inactive, IL-1B inflam inh -81*, PINK1 modulator 3% and MCF10A rerep inconclusive.
